What all share (experiment): NCI-60 one-dose screen, 48 h (100 = growth as untreated, 0 = no growth, -100 = all killed)
Holding throughout (settings): 10 µM unless noted

The subject of assay [1] is RPMI-8226 leukemia.
Assay [2] concerns OVCAR-8 ovarian.
Assay [3] relates to OVCAR-5 ovarian.
Assay [4] deals with OVCAR-4 ovarian.
The subject of assay [5] is SK-OV-3 ovarian.
Assay [6] deals with IGROV1 ovarian.
The test system of assay [7] is OVCAR-3 ovarian.
Assay [8] deals with HS 578T breast.
Assay [9] deals with NCI/ADR-RES ovarian.
Assay [10] concerns T-47D breast.

From PubChem BioAssay (NCI) come the findings set out here.

About 83,000 compounds went through this panel and 20% of them were active in at least one assay; those are over-represented in the sample as a whole.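 Growth was measured after 48 h exposure to one concentration of compound in 96-well plates. Values under 10 count as active.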 Values without a mark were called inactive. The source made the active and inactive calls.

Take `O=C(CN1N=C(c2ccc(F)cc2)CCC1=O)Nc1nc2ccccc2s1`: the growth in assay [1] was 26.8%; in [2] it was -43% (active); in assay [3], 16.9%; in assay [4] it was 35.4%; in assay [5], 73.5%; in assay [6] it was -49.5% (active). Moreover, the growth in assay [7] was -40.6% (active); in assay [8], 67.6%; in assay [9] it was 6.92% (active); in assay [10], 83.3%.
For the compound `Cc1c(O)c(=O)ccn1-c1nc2ccccc2s1`, the growth in assay [1] is 96.8%; in [2] it was 85.4%; in assay [3], 98.7%; in assay [4] it was 97.7%; in [5] it was 99%; in [6] it was 109%. The growth in assay [7] is 100%; in assay [8], 95%; in [9], 57.1%; in [10] it was 92.4%.
Take `CCCn1c(N)c(C(N)=O)sc1=S`: the growth in [1] was 94.5%; in [2], 106%; in [3] it was 90.8%; in assay [4], 111%; in assay [5], 103%; in assay [6], 100%. The growth was 103% in assay [7], 95.7% in assay [8], 104% in assay [9] and 94.8% in [10].
On to `O=[N+]([O-])c1ccc(N=Nc2c(O)c(N=Nc3cc([N+](=O)[O-])cc([N+](=O)[O-])c3O)cc(N=Nc3cc(S(=O)(=O)O)cc4cc(S(=O)(=O)O)cc(O)c34)c2O)cc1`, for which the growth in [1] was 102%; in assay [2] it was 108%; in [3], 104%; in [4], 98.4%; in assay [5], 96.2%; in assay [6], 108%. In addition, the growth in assay [7] was 104%; in [8], 101%; in assay [9], 103%; in assay [10], 109%.
`Cc1cc(O)cc(O)c1N=NC1=NCCS1`: the growth in assay [1] is 106%; in [2], 101%; in assay [3] it was 101%; in [4] it was 102%; in assay [5], 97.2%; in assay [6] it was 104%. Moreover, the growth in assay [7] is 104%; in assay [8], 116%; in [9], 103%; in assay [10] it was 92.5%.
On to `Nc1c(C(=O)Nc2ccccc2Cl)sc2nc3c(cc12)CN(Cc1ccccc1)CC3`, for which the growth in assay [1] is 103%; in assay [2], 118%; in assay [3], 95.5%; in [4], 113%; in assay [5] it was 91.2%; in assay [6] it was 87.5%. Moreover, the growth in [7] is 85.1%; in [8] it was 108%; in [9], 99.8%; in assay [10], 87.8%.
As for `Cc1c(Br)cccc1NC(=O)c1sc2nc3c(cc2c1N)CN(Cc1ccccc1)CC3`, the growth in assay [1] is 4.4% (active); in assay [2] it was 14.1%; in [3] it was 36.7%; in assay [4], 28.1%; in [5], 22.8%; in assay [6], 39.3%. For the same compound, the growth in [7] is -7.95% (active); in [8], 11.3%; in [9], 24.2%; in assay [10], 43%.
For `O=C(Nc1nc(-c2ccccc2)cs1)c1cc(-c2ccc(Br)cc2)nc2ccccc12`, the growth is 39.9% in assay [1]; 57.1% in assay [2]; 81.7% in [3]; 57.6% in assay [4]; 51.6% in [5]; 59.4% in assay [6]. Also, the growth in assay [7] was 63.4%; in assay [8] it was 62.1%; in assay [9] it was 58.5%; in assay [10], 21.7%.
For the compound `O=C(/C(=C/c1ccc([N+](=O)[O-])cc1)SCc1ccc(F)cc1)c1ccc(Cl)cc1`, the growth in assay [1] was -16% (active); in [2], 66.2%; in assay [3], 95%; in assay [4], 57.8%; in assay [5], 74.8%; in assay [6], 53.8%. Moreover, the growth in assay [7] was 70.5%; in assay [8], 27.1%; in assay [9] it was 53%; in [10], 49.3%.
As for `CCOc1ccc(C2N(c3cc(OC)c(OC)c(OC)c3)C(=O)C2(F)F)cc1` (stereo not given), the growth in [1] was 14.6%; in assay [2], 43.2%; in assay [3] it was 66.5%; in [4], 49.6%; in assay [5], 71.9%; in assay [6], 37.8%. The growth is 7.25% (active) in assay [7], 37.4% in assay [8], 28.9% in assay [9] and 70% in [10].
Take `COc1ccc(C(=S)c2cc(OC)c(OC)c(OC)c2)cc1OC(=O)CCl`: the growth in [1] was 26.9%; in assay [2], 14.4%; in [3], 66.9%; in [4], 52.9%; in assay [5] it was 25.3%; in assay [6], 24.4%. Further, the growth was 8.17% (active) in assay [7], 37.8% in assay [8], 7.4% (active) in [9] and 62.6% in assay [10].
In the case of `Oc1ccc(CNNc2ccnc3c(O)cccc23)c2cccnc12`, the growth is 22.2% in assay [1]; 20.8% in assay [2]; 59.1% in [3]; 34.4% in assay [4]; 27.6% in assay [5]; 35.1% in [6]. Further, the growth is 37.8% in assay [7], 47.7% in assay [8], 6.61% (active) in [9] and 29.6% in [10].
For `CSc1nc(-c2cccs2)c2c(N)[nH]nc2n1`, the growth is 112% in assay [1]; 102% in assay [2]; 106% in [3]; 108% in assay [4]; 89.9% in assay [5]; 111% in assay [6]. The growth was 109% in [7], 106% in assay [8], 102% in assay [9] and 90.3% in [10].
For `NS(=O)(=O)c1ccc(-n2nc(-c3ccccc3)ccc2=O)cc1`, the growth is 109% in assay [1]; 101% in [2]; 113% in assay [3]; 117% in [4]; 99.6% in assay [5]; 72.3% in assay [6]. The growth in assay [7] is 112%; in assay [8], 106%; in [9], 103%; in assay [10] it was 93.8%.
Turning to `Cc1ccc(CS/C(=C\c2ccc([N+](=O)[O-])cc2)C(=O)c2ccc(F)cc2)cc1`, the growth in [1] was -18.3% (active); in assay [2], 57.1%; in assay [3], 97.7%; in assay [4], 60.6%; in assay [5] it was 79.2%; in assay [6], 58.5%. The growth was 60.1% in [7], 8.91% (active) in assay [8], 49.6% in assay [9] and 49.6% in assay [10].
Take `O=[N+]([O-])c1cccc(CN(Cc2cccc([N+](=O)[O-])c2O)c2ccccc2)c1O`: the growth in assay [1] was 59.8%; in assay [2], 83.2%; in assay [3], 76.5%; in [4] it was 68%; in [5], 86.4%; in assay [6], 60.4%. Moreover, the growth is 88.9% in assay [7], 94.6% in assay [8], 76% in assay [9] and 70.8% in assay [10].
As for `O=c1[nH]nc(-c2ccc(Br)cc2)c2sc(NC(=S)Nc3ccc(Cl)cc3)nc12`, the growth in [1] is 101%; in assay [2] it was 95.4%; in assay [3], 97.3%; in assay [4] it was 91.5%; in assay [5] it was 96.9%; in assay [6] it was 81.1%. Also, the growth in assay [7] is 104%; in [8] it was -1.82% (active); in assay [9], 80%; in assay [10] it was 85.9%.
For the compound `COCCOCCOCc1n(Cc2ccc3ccccc3n2)c2ccccc2[n+]1Cc1ccc2ccccc2n1`, the growth was 1.07% (active) in [1]; 19.9% in assay [2]; 40.6% in assay [3]; 15.4% in assay [4]; 21.3% in [5]; 20.2% in [6]. The growth in assay [7] was 7.54% (active); in [8] it was 47.1%; in assay [9], 102%; in assay [10], -4.32% (active).
With `O=c1c2ccccc2oc2ccc(OCCCCCCN3CCCCCC3)cc12`, the growth in assay [1] is 13.3%; in assay [2], 50.3%; in assay [3], 58.9%; in assay [4], 46.6%; in assay [5], 72.4%; in [6] it was 46.2%. Besides, the growth in assay [7] is 59.8%; in [8], 81.9%; in [9] it was 54.2%; in [10] it was 21.5%.
Turning to `COc1cc(C2CC(c3ccc(Nc4nc(NCCO)nc(NCCO)n4)cc3)=NN2c2cc(Cl)cc(Cl)c2)cc(OC)c1OC` (stereo not given), the growth in assay [1] was -13.8% (active); in assay [2], 11.9%; in assay [3], 54.6%; in assay [4], -20.1% (active); in assay [5], 108%; in assay [6] it was 4.18% (active). Further, the growth in assay [7] is -22.5% (active); in [8], -14.5% (active); in assay [9] it was 53.1%; in assay [10], 75.4%.
Turning to `CCCCc1nc(Cl)c(C2CC(c3ccc(Cl)cc3)=NN2c2cc(Cl)cc(Cl)c2)[nH]1` (stereo not given), the growth in assay [1] was 90.9%; in assay [2], 68.5%; in assay [3], 94.2%; in assay [4], 63.5%; in [5], 92.4%; in assay [6] it was 71.1%. The growth in assay [7] was 65.9%; in assay [8], 59.6%; in assay [9] it was 78.8%; in [10] it was 75%.
Consider `O=C1C(=O)c2c(nc3ccc(C(F)(F)F)cn23)-c2ccccc21`, for which the growth in [1] is -26.6% (active); in assay [2], -96% (active); in assay [3], -78% (active); in [4], -95.9% (active); in assay [5] it was -99.6% (active); in assay [6], -58.9% (active). The growth in assay [7] is -63% (active); in assay [8], -15.3% (active); in assay [9] it was -14.1% (active); in assay [10], -50.6% (active).
Regarding `O=C1C(Cl)=C(Nc2ccc3c(c2NC2=C(Cl)C(=O)c4ccccc4C2=O)C(=O)c2ccccc2C3=O)C(=O)c2ccccc21`, the growth in assay [1] is 28.1%; in assay [2] it was 22.3%; in [3], 3.29% (active); in [4], -12% (active); in assay [5] it was 90.3%; in [6] it was 6.05% (active). In addition, the growth is -2.06% (active) in [7], 42.2% in [8], 7.89% (active) in assay [9] and 10.5% in assay [10].
With `Cc1cccc(C)c1NC(=O)CN(CC(C)C)CC(O)COc1ccccc1` (stereo not given), the growth in assay [1] was 89.2%; in [2], 105%; in [3], 99.9%; in assay [4], 86.9%; in assay [5], 90.1%; in assay [6] it was 94.3%. Further, the growth in [7] was 111%; in assay [8], 118%; in [9] it was 86.7%; in assay [10] it was 85.3%.
For the compound `COc1ccc2[nH]c(=O)c(/C=C/C(=O)c3ccccc3OC)cc2c1`, the growth in assay [1] was 5.61% (active); in [2], 1.18% (active); in assay [3] it was 12.1%; in [4], 50.8%; in [5], 6.12% (active); in [6], 14.5%. For the same compound, the growth in [7] was 8.25% (active); in assay [8], 8.33% (active); in assay [9], 10.4%; in assay [10], -2.02% (active).
With `C#C[C@@]1(O)[C@@H](CO)O[C@@H](n2cc(Br)c3c(N)ncnc32)[C@@H]1O`, the growth in [1] is 0.406% (active); in [2] it was -0.359% (active); in assay [3], 18.8%; in assay [4], 5.79% (active); in assay [5] it was -8.02% (active); in assay [6] it was -22.5% (active). Besides, the growth in assay [7] is -25.5% (active); in assay [8], -5.73% (active); in assay [9], 1.19% (active); in assay [10], -20.1% (active).
